Measured values reported in PMC4336329 (PLoS ONE, 2015).
The whole screen tested about 310,000 compounds, of which about 2,200 (0.71%) showed an effect of 50% or more. The effect is printed as a negative number. What follows is part of a selection rich in strong results, with near analogues and random picks from the rest.

Target: human ether-à-go-go-related gene (hERG) potassium channel (human, UniProt Q12809)
Assay: primary screen, population patch clamp on CHO cells stably expressing hERG; higher = less effect of the substance

human ether-à-go-go-related gene (hERG) potassium channel, sequence (Q12809 whole entry, looked up): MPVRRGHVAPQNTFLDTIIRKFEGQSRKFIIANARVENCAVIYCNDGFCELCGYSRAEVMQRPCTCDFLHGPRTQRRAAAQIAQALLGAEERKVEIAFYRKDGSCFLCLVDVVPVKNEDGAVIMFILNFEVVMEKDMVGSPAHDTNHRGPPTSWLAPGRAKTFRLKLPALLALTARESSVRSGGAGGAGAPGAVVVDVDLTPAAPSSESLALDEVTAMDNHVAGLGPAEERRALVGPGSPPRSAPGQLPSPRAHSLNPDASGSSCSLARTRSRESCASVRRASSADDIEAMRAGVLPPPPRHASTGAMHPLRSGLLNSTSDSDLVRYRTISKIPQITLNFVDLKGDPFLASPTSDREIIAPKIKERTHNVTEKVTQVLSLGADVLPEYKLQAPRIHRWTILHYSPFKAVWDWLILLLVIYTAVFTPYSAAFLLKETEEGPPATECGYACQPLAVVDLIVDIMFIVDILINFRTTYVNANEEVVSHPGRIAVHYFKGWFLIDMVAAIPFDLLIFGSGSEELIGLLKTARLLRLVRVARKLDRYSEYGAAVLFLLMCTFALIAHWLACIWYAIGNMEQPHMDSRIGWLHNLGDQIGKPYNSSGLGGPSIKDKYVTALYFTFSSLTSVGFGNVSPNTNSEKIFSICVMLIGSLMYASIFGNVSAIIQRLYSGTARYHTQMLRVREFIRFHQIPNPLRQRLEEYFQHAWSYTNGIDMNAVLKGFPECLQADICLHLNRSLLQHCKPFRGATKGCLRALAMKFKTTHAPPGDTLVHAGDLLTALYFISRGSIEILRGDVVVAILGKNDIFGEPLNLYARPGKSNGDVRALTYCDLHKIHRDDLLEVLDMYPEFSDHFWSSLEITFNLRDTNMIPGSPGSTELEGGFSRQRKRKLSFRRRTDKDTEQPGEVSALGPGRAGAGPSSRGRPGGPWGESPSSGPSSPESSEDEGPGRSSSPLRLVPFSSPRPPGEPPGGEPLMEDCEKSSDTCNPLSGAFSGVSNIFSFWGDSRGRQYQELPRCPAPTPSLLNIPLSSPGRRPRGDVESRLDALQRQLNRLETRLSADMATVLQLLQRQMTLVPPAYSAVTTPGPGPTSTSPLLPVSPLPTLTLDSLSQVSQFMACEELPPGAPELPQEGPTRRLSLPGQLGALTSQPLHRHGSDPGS

SMILES | hERG current change (%, negative = inhibition) at 1uM [%]
Cn1c(CCN2CCCCC2)nc2cc(NS(=O)(=O)c3ccc(F)cc3)ccc21 | -57.5
CCOC(=O)N1CCN(c2ncnc3c2oc2nc(C(C)C)c4c(c23)CCC4)CC1 | 6.16
CCN(CC)S(=O)(=O)c1ccc(Cl)c(C(=O)Nc2nncs2)c1 | 15.1
CC(=O)c1nc2ccccc2n1Cc1ccccc1 | 9.31
COc1ccc(OCC(O)CNC(=O)/C=C/c2cccc([N+](=O)[O-])c2)cc1 (centres unmarked) | 14.8
CCOc1ccc(C(=O)N2CCN(Cc3ccccc3)CC2)cc1 | -60.3
COc1ccc(C(=O)NC2CCCCCCC2)cc1OC | 9.08
CCc1cc2c(NCCO)ncnc2s1 | 14.1
O=C(NCCCN1CCOCC1)C1(c2ccccc2)CCOCC1 | 19.2
CCCCN(C(=O)c1cc(OC)c(OC)c(OC)c1)C1=CC2CCC(C1)N2C.Cl (centres unmarked) | 8.68
CCOc1cccc2sc(N(CCN(CC)CC)C(=O)c3cccc([N+](=O)[O-])c3)nc12.Cl | -44.9
COc1ccc(NC(=O)NCCCN2CCC(Cc3ccccc3)CC2)cc1 | -82.2
O=C1CC(NS(=O)(=O)c2cccnc2)CN1c1cccc(F)c1 (centres unmarked) | 10.3
O=C(CN1CCN(CC(=O)Nc2ccc(OCc3ccccc3)cc2)CC1)Nc1ccc(F)cc1 | -81.5
CN1CCN(c2ccccc2NC(=O)c2ccc([N+](=O)[O-])o2)CC1 | -62.4
Cc1cc(C)c[n+](CC(=O)c2ccc(C)c([N+](=O)[O-])c2)c1.[Br-] | 4.61
O=C(O)C(=O)O.c1ccc(-c2ccc(OCCCNC3CCCC3)cc2)cc1 | -54.9
CCCCCCCNC(=O)C1(CC2CC(c3ccc(Cl)cc3)=NO2)CCN(C(=O)CCCCCBr)CC1 (centres unmarked) | -52.1
CCSC1(SCC)N=C(N)C2(C#N)C(c3ccccc3)NC3=C(CCC3)C12C#N (centres unmarked) | 14.4
CCOC(=O)C1=C(CSc2nc(-c3ccccc3)ccc2C#N)OC(N)=C(C#N)C1c1cccnc1 (centres unmarked) | -6.76
Nc1nccnc1C(=O)N/N=C/c1ccco1 | 13.2
CC(=O)Nc1ccc2c(c1)N(C(=O)CN(C)C)c1ccccc1CC2 | 9.16

SMILES | hERG current change (%, negative = inhibition) at 1uM [%]
Cc1ccc(N(C)S(=O)(=O)c2cccc(C(=O)Nc3ccc(C)cn3)c2)cc1 | 15.7
Cc1ccc(C(=O)N/C(=C/c2ccc(Cl)cc2)C(=O)N2CCOCC2)cc1 | -9.41
Cc1nc2sc(C(c3cccs3)N3CCN(Cc4ccccc4)CC3)c(O)n2n1 (centres unmarked) | -50.1
CC1CCN(CCc2nc3cc(NS(=O)(=O)c4ccc(F)cc4)ccc3n2C)CC1 | -54.8
Cc1ccnc(SCc2ccc([N+](=O)[O-])cc2)n1 | -1.04
CC(C)C(NC(=O)c1ccccc1)c1nnc(SCC(=O)Nc2nccs2)n1C (centres unmarked) | 15.7
CN(C)c1ccc(/C=C(\NC(=O)c2ccccc2)C(=O)NCCN2CCOCC2)cc1 | 8
N#Cc1cc([N+](=O)[O-])ccc1N1CCCC1 | -12.3
Cc1ccc(Cl)cc1N1CCN(C(=O)Cc2c(C(=O)O)[nH]c3ccc(Cl)cc23)CC1 | 22.4
Cc1ccc(CN2C(=O)CN=C(c3ccccc3)c3ccccc32)cc1 | 2.73
O=C(Nc1cc(C(F)(F)F)ccc1Cl)C(NCc1ccccc1)c1ccccc1 (centres unmarked) | 15.6
Cc1cccc(C)c1N(CC(=O)N1CCCC1)S(C)(=O)=O | 16.2
CC(NC(=O)c1ccccc1Cl)c1ccc(-n2ccnc2)cc1 (centres unmarked) | -1.53
Cc1cccc(-n2ncc3c(NC(C)C)ncnc32)c1 | 12.7
Cc1ccc(NC(=O)NC2CCCCCCC2)cc1C | 11.5
O=C(CN1CCN(CC(=O)Nc2ccc(-c3ccccc3)cc2)CC1)Nc1ccc(F)cc1 | -13.7
O=C(CNC(=S)N(CCCN1CCOCC1)Cc1cccs1)NCc1ccc(Cl)cc1 | -61.3
O=C(NCc1cccnc1)c1ccc(Cl)cc1[N+](=O)[O-] | 7.05
C/C(=N\NC(=O)c1cccc(F)c1)c1ccc(NC(=O)Cc2ccccc2)cc1 | 12.8
CCCCn1c(N)c(N(CCC(C)C)C(=O)c2ccc(C)c(S(=O)(=O)N3CCOCC3)c2)c(=O)[nH]c1=O | 5.89
O=P(O)(O)C(O)C(F)(F)C(F)(F)C(F)(F)C(F)F (centres unmarked) | 21.8
Cc1ccc(C(=O)N/C(=C\c2ccccc2)C(=O)NCCCn2ccnc2)cc1 | -87

SMILES | hERG current change (%, negative = inhibition) at 1uM [%]
COc1cccc(CN2CCN(Cc3cc(OC)c(OC)cc3[N+](=O)[O-])CC2)c1.O=C(O)C(=O)O | -18.5
CNc1ccccc1C(=O)OCC(=O)c1ccc(F)cc1 | 7.17
COc1ccc(S(C)(=O)=O)cc1S(C)(=O)=O | 12.3
CCN(CC1CCCO1)C(=O)c1cc(COc2ccccc2SC)on1 (centres unmarked) | -58.9
Cc1ccc(N2CC(C(=O)N3CCC4(CC3)CC(=O)c3ccccc3O4)CC2=O)cc1C (centres unmarked) | -6.22
COc1cccc(CN2CCCC(C(=O)Nc3ccc(-c4cscn4)cc3)C2)c1 (centres unmarked) | -10.8
O=C(COC(=O)COc1ccc(Br)cc1)NCCC1=CCCCC1 | 1.54
CCCCCCCCCCCCCCCC[N+](C)(C)CCN(Cc1ccc(OC)cc1)c1ncccn1.[Br-] | -61.5
COc1ccc(CN2CCN(Cc3ccc(C)cc3)CC2)c(OC)c1.O=C(O)C(=O)O | -18.9
Cc1oc(-c2cccc(Cl)c2)nc1CN1CCC(C(=O)NCCCN2CC(C)CC(C)C2)CC1 (centres unmarked) | 13.9
CN(C)c1ccc(/C=C(/NC(=O)c2ccccc2)C(=O)NCCN2CCOCC2)cc1 | 16.1
CC(C)CCNC1=CC(=O)CC(c2ccccc2)C1 (centres unmarked) | -0.257
Cc1c(NC(=O)c2ccc3c4c(cccc24)CC3)c(=O)n(-c2ccccc2)n1C | 15.3
O=C(Nc1ccc2oc(=O)ccc2c1)c1cccnc1Cl | -2.76
CCOc1cc(C#N)ccc1OCC(=O)N1CCN(C(=O)c2cccs2)CC1 | -16.1
O=C(N/C(=C\c1ccc([N+](=O)[O-])cc1)C(=O)N1CCOCC1)c1ccco1 | -57.1
COc1cc(NC(=O)C/C(C)=N/NC(=O)C2CCCCC2)c(OC)cc1Cl | 14.8
COc1ccc(CCn2c(=N)c(C(=O)NCC3CCCO3)cc3c(=O)n4ccccc4nc32)cc1OC (centres unmarked) | -79.9
COc1ccccc1-n1c(/C=C/c2ccc(O)cc2)nc2ccccc2c1=O | 13
CCCCn1c(N)c(N(CCOC)C(=O)C2CCN(S(=O)(=O)c3ccc(C)cc3C)CC2)c(=O)[nH]c1=O | 14.6
CCOC(=O)N1CCN(C(=O)/C(=C/c2cccs2)NC(=O)c2ccc(OC)c(OC)c2)CC1 | -64.7
CNC(=O)NC(=O)C(C)N1CCN(C/C=C/c2ccccc2)CC1 (centres unmarked) | -32.1

SMILES | hERG current change (%, negative = inhibition) at 1uM [%]
Cc1cc(C)nc(SCC(=O)c2ccc(O)c(O)c2)n1 | 16
CCOC(=O)C1(CCOc2ccccc2)CCN(Cc2ccc(-n3cccn3)cc2)CC1 | -37.8
CNCc1cc2ccc(C)cc2[nH]c1=O | -6.99
Cc1ccc(CN2CCN(Cc3cccn3-c3nccs3)CC2CCO)cc1 (centres unmarked) | -79.7
Cl.O=C(c1cccc(S(=O)(=O)N2CCCCC2)c1)N1CCN(Cc2ccccc2)CC1 | 6.64
CC(C)C(NC(=S)NCc1ccccc1)C(=O)O (centres unmarked) | 12.7
C/C=C1\COC(C(=O)NCc2ccncc2)(C(F)(F)F)C=C1C=C1CCCCC1 (centres unmarked) | 12.8
C(=N\n1cnnc1)/c1cccs1 | 5.5
COc1ccc(CN2C3CCCC2CC(NC(=O)Nc2ccccc2C)C3)cc1 (centres unmarked) | -36.5
CC(C)=CCc1c(O)cc2c(c1O)C(=O)CC(c1ccccc1)O2 (centres unmarked) | 12.9
CCOC(=O)[C@@H]1[C@H]2COc3cc(OC)ccc3[C@@H]2N2C(=O)N(c3ccc(Br)cc3)C(=O)[C@@]12C | 5.83
CCN1CCN(c2nc3c(c(=O)[nH]c(=O)n3C)n2CCCc2ccccc2)CC1 | -81.5
Nc1c(Cl)cc(C(=O)c2c3ccc([N+](=O)[O-])cc3[n+]([O-])n2CCC[NH3+])cc1Cl.O=C([O-])C(F)(F)F | 1.56
O=C(CCS(=O)(=O)Cc1ccccc1F)NCCc1ccc(Cl)cc1 | 5.86
CCOC(=O)C1CCN(C(=O)c2sccc2Cl)CC1 | 12.5
COc1ccc(OCC(=O)NCC(c2ccc(OC)cc2)N2CCCCC2)cc1 (centres unmarked) | -1.58
O=C(CSc1ncccn1)N1CCN(C(c2ccccc2)c2ccccc2)CC1 | 4.43
Cc1oc(-c2cccc(Cl)c2)nc1CN1CCCC(C(=O)NCc2ccco2)C1 (centres unmarked) | -45
COc1ccccc1NS(=O)(=O)c1ccc(C)c(C(=O)NCC2CCCO2)c1 (centres unmarked) | -14.5
CS(=O)(=O)O.Oc1ccc(C2CNCCc3c2cc(O)c(O)c3Cl)cc1 (centres unmarked) | -0.982
